# Experimental data: PubChem BioAssay (NCATS)
# Inconclusive results are not listed. Entries that show only a call come without a potency. A number with no mark means an inactive call. Activity calls are given as the source filed them. Calls come from the whole dose curve; as a rule, active = well fitted curve in the direction sought with a large enough effect; inconclusive = small, poorly fitted or top-dose-only effect, or another doubt; inactive = no such curve, though single readings can be large; an effect the other way counts as inactive or inconclusive.
# Tests used:
# [1] = tested on: HEK293; experiment: Cytotoxic Profiling of Annotated Libraries Using Quantitative High-Throughput Screening (AID 1296008); details: Five cell lines viability, CellTiter-Glo ATP luminescence, 48-72 h; max response: hits give low values; note: nearly all actives have a fitted effect of over 60% in size
# Method in brief: (§1)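 Cells exposed to compounds for 48 or 72 hr at 37 degrees Celsius. Viability read as ATP-coupled luminescence with CellTiter-Glo after 10 min at room temperature.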
# [2] = tested on: HaCat; experiment: as above; details: Five cell lines viability, CellTiter-Glo ATP luminescence, 48-72 h; max response: hits give low values
# Method in brief: as §1
# [3] = tested on: KB-3-1; experiment: as above; details: Five cell lines viability, CellTiter-Glo ATP luminescence, 48-72 h; max response: hits give low values
# Method in brief: as §1
# [4] = tested on: NIH3T3; experiment: as above; details: Five cell lines viability, CellTiter-Glo ATP luminescence, 48-72 h; max response: hits give low values
# Method in brief: as §1
# [5] = tested on: C33A; experiment: Primary qHTS to identify gynecologic anti-cancer compounds using libraries of approved drugs and bioactive compounds (AID 1345084); details: Gynecologic cancer cell panel viability, ATPlite luminescence, 48 h; series mostly up to 57.5 µM; note: nearly all actives have a fitted effect of over 55% in size
# Method in brief: (§2)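 Cells, 1,000 per well, plated 16 h, then exposed 48 h at 37 C to compounds. Viability by ATPlite luminescence after 15 min at room temperature.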
# [6] = tested on: CASKI; experiment: as above; details: Gynecologic cancer cell panel viability, ATPlite luminescence, 48 h; series mostly up to 57.5 µM
# Method in brief: as §2
# [7] = tested on: Es-2; experiment: as above; details: Gynecologic cancer cell panel viability, ATPlite luminescence, 48 h; series mostly up to 57.5 µM
# Method in brief: as §2
# [8] = tested on: HeLa; experiment: as above; details: Gynecologic cancer cell panel viability, ATPlite luminescence, 48 h; series mostly up to 57.5 µM
# Method in brief: as §2
# [9] = tested on: Hek293T; experiment: as above; details: Gynecologic cancer cell panel viability, ATPlite luminescence, 48 h, control line for the selectivity index; series mostly up to 57.5 µM
# Method in brief: as §2
# [10] = tested on: JEG-3; experiment: as above; details: Gynecologic cancer cell panel viability, ATPlite luminescence, 48 h; series mostly up to 57.5 µM
# Method in brief: as §2
# Potency is the fitted concentration of half-maximal effect.
structure (smiles),measurement,setting,value
COC(=O)C1=C2Nc3ccccc3C23CCN2CCCC(C(C)O)(C1)C23 (stereo not given),max response,[1],-3.43%
same,max response,[2],-21.7%
same,max response,[3],6.23%
same,max response,[4],1.02%
same,Potency,[5],inactive
same,Potency,[6],inactive
same,Potency,[7],inactive
same,Potency,[8],inactive
same,Potency,[9],inactive
same,Potency,[10],inactive
Cc1cccc(C)c1-n1c(=O)c2cnc(Nc3ccc(N4CCN(C)CC4)cc3)nc2n2c3ccccc3nc12,Potency,[1],0.517 µM (active)
same,Potency,[2],2.06 µM (active)
same,Potency,[3],0.731 µM (active)
same,Potency,[4],1.3 µM (active)
same,Potency,[5],2.82 µM (active)
same,Potency,[6],14.1 µM (active)
same,Potency,[7],3.55 µM (active)
same,Potency,[8],6.31 µM (active)
same,Potency,[9],3.55 µM (active)
same,Potency,[10],12.6 µM (active)
C[C@H](C/C=C/C(C)(C)O)[C@H]1CC[C@@]2(C)[C@@H]3[C@@H](O[C@@H]4O[C@H](CO)[C@@H](O)[C@H](O)[C@H]4O)C=C4C(CC[C@H](O)C4(C)C)[C@]3(C=O)CC[C@]12C (stereo not given in full),max response,[1],-5.89%
same,max response,[2],-5.49%
same,max response,[3],8.11%
same,max response,[4],3.81%
same,Potency,[5],inactive
same,Potency,[6],inactive
same,Potency,[7],inactive
same,Potency,[8],inactive
same,Potency,[9],inactive
same,Potency,[10],inactive
Cc1cccc(S(=O)(=O)N2CCC[C@@H]2CCN2CCC(C)CC2)c1,max response,[1],-20.7%
same,max response,[2],-28.1%
same,max response,[3],-9.32%
same,max response,[4],-11.7%
same,Potency,[5],inactive
same,Potency,[6],inactive
same,Potency,[7],inactive
same,Potency,[8],inactive
same,Potency,[9],inactive
same,Potency,[10],inactive
CC1(C)CCCC2(C)C=C(C(=O)O)C(O)CC12 (stereo not given),max response,[1],-6.67%
same,max response,[2],-0.18%
same,max response,[3],1.72%
same,max response,[4],1.16%
same,Potency,[5],inactive
same,Potency,[6],inactive
same,Potency,[7],inactive
same,Potency,[8],inactive
same,Potency,[9],inactive
same,Potency,[10],inactive
C=C1C[C@]23C[C@H]1CC[C@H]2[C@@]12CC[C@H](O)[C@@](C)(C(=O)O1)[C@H]2[C@@H]3C(=O)O,max response,[1],-4.65%
same,max response,[2],-1.9%
same,max response,[3],6.55%
same,max response,[4],3.45%
same,Potency,[5],inactive
same,Potency,[6],inactive
same,Potency,[7],inactive
same,Potency,[8],inactive
same,Potency,[9],inactive
same,Potency,[10],inactive
COc1c2c(c(C)c3c1C(=O)OC3)O[C@@]1(C)CCC3(C(C)(C)O)OC(=O)CC[C@]3(C)[C@H]1C2 (stereo not given in full),max response,[1],-0.697%
same,max response,[2],-17.1%
same,outcome,[3],inactive
same,max response,[4],-21.1%
same,Potency,[5],inactive
same,Potency,[6],inactive
same,Potency,[7],inactive
same,Potency,[8],inactive
same,Potency,[9],inactive
same,Potency,[10],inactive
C[C@@H]1C[C@@H](O)[C@@]23CO[C@@H](O)[C@@H]2CCC[C@@H]3[C@@]12C[C@@H](c1ccoc1)OC2=O,max response,[1],-9.22%
same,max response,[2],-27.9%
same,max response,[3],7.75%
same,max response,[4],4.21%
same,Potency,[5],inactive
same,Potency,[6],inactive
same,Potency,[7],inactive
same,Potency,[8],inactive
same,Potency,[9],inactive
same,Potency,[10],inactive
COc1ccc([C@H]2CNC(=O)C2)cc1OC1CCCC1,max response,[1],-1.53%
same,max response,[2],-27.2%
same,max response,[3],-2.59%
same,max response,[4],-18.3%
same,Potency,[5],inactive
same,Potency,[6],inactive
same,Potency,[7],inactive
same,Potency,[8],inactive
same,Potency,[9],inactive
same,Potency,[10],inactive
COc1ccc(N2CCOCC2)c2sc(NC(=O)N3CCC(C)(O)CC3)nc12,max response,[1],-6.66%
same,max response,[2],3.93%
same,outcome,[3],inactive
same,max response,[4],-12%
same,Potency,[5],inactive
same,Potency,[6],inactive
same,Potency,[7],inactive
same,Potency,[8],inactive
same,Potency,[9],inactive
same,Potency,[10],inactive
C[C@@H]1O[C@@H](O[C@H]2[C@@H]3C=CO[C@@H](O[C@@H]4O[C@H](CO)[C@@H](O)[C@H](O)[C@H]4O)[C@@H]3[C@@]3(CO)O[C@@H]23)[C@H](OC(=O)/C=C/c2ccc(O)c(O)c2)[C@H](O)[C@H]1O,max response,[1],-5.61%
same,max response,[2],1.24%
same,max response,[3],6.2%
same,max response,[4],-3.69%
same,Potency,[5],inactive
same,Potency,[6],inactive
same,Potency,[7],inactive
same,Potency,[8],inactive
same,Potency,[9],inactive
same,Potency,[10],inactive
CC1OC(OC2C(O)C(OC3CCC4(C)C(CCC5(C)C4CC=C4C6CC(C)(COC7OC(CO)C(O)C(O)C7O)CC(O)C6(C)CCC45C)C3(C)C)OC(C(=O)O)C2O)C(O)C(O)C1OC1OCC(O)C(O)C1O (stereo not given),max response,[1],-5.93%
same,max response,[2],-5.35%
same,outcome,[3],inactive
same,max response,[4],-0.449%
same,"activity change, negative = cytotoxicity",[5],5.66% [at 11.6 µM]
same,"activity change, negative = cytotoxicity",[6],-2.68% [at 11.6 µM]
same,"activity change, negative = cytotoxicity",[7],8.83% [at 11.6 µM]
same,"activity change, negative = cytotoxicity",[8],12.4% [at 11.6 µM]
same,"activity change, negative = cytotoxicity",[9],11.9% [at 11.6 µM]
same,"activity change, negative = cytotoxicity",[10],10.4% [at 11.6 µM]
